PubChem BioAssay (NCI)
The panel holds about 83,000 compounds, 20% with a hit somewhere; the sample as a whole holds those more often.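 How to read the values: 0–100, growth inhibition (40 = 60% inhibited); 0, no net growth; -100 to 0, cell death (-40 = 40% of starting cells died; -100 = all dead).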 A number with no mark means an inactive call. Active and inactive are the calls of the source. Rule for the calls: active = growth percent below 10; inactive = the rest.

Experiments:
Assay in all cases: NCI-60 one-dose screen, 48 h (100 = growth as untreated, 0 = no growth, -100 = all killed)
Conditions in all cases: 10 µM unless noted
NCI-H23 lung = system: NCI-H23 lung
NCI-H226 lung = system: NCI-H226 lung
NCI-H322M lung = system: NCI-H322M lung
HOP-62 NSCLC = system: HOP-62 NSCLC
NCI-H460 lung = system: NCI-H460 lung
HOP-92 NSCLC = system: HOP-92 NSCLC
NCI-H522 lung = system: NCI-H522 lung
A549/ATCC NSCLC = system: A549/ATCC NSCLC
786-0 renal = system: 786-0 renal
COLO 205 colon = system: COLO 205 colon
DU-145 prostate = system: DU-145 prostate
K-562 leukemia = system: K-562 leukemia
MALME-3M melanoma = system: MALME-3M melanoma
MDA-MB-231 breast = system: MDA-MB-231 breast
RXF 393 renal = system: RXF 393 renal
SF-268 CNS = system: SF-268 CNS
SF-295 CNS = system: SF-295 CNS
SF-539 CNS = system: SF-539 CNS
UACC-257 melanoma = system: UACC-257 melanoma
M14 melanoma = system: M14 melanoma

Structure (SMILES)	growth (NCI-H23 lung)	growth (NCI-H226 lung)	growth (NCI-H322M lung)	growth (HOP-62 NSCLC)	growth (NCI-H460 lung)	growth (HOP-92 NSCLC)	growth (NCI-H522 lung)	growth (A549/ATCC NSCLC)	growth (786-0 renal)	growth (COLO 205 colon)	growth (DU-145 prostate)	growth (K-562 leukemia)	growth (MALME-3M melanoma)	growth (MDA-MB-231 breast)	growth (RXF 393 renal)	growth (SF-268 CNS)	growth (SF-295 CNS)	growth (SF-539 CNS)	growth (UACC-257 melanoma)	growth (M14 melanoma)
C#Cc1cccc(Nc2ncnc3cc(OCCOC)c(OCCOC)cc23)c1	74.9%	75.4%	0.463% (active)	63%	55.8%	72.8%	-6.57% (active)	41.5%	57.5%	60.8%	35.8%	51.3%	67.6%	67%	46.1%	62.9%	84.9%	81.1%	85.7%	48.5%
O=C(NOCCO)c1cc(CN2OCCCC2=O)c(F)c(F)c1Nc1ccc(I)cc1F	22.7%	50.9%	15.4%	36.8%	59.4%	-20% (active)	45.8%	28.9%	64.6%	5.72% (active)	56.7%	31.2%	-2.48% (active)	32.2%	24.9%	67.5%	71.6%	55.4%	-13.2% (active)	9.12% (active)
C/C(=C(/c1ccc(Cl)cc1)c1ccc(OCCN2CCCCCC2)cc1)c1ccccc1	74.9%	95.8%	93.2%	90.3%	76.3%	82.6%	72.9%	67.8%	82%	15.9%	83.5%	22.7%	81.7%	86.9%	81.4%	93%	86.4%	72.4%	92.2%	81.4%
CCN1CCN(Cc2ccc(NC(=O)Nc3nc(-c4cc(OC)c(OC)c(OC)c4)cs3)cc2C(F)(F)F)CC1	37.6%	56.8%	63%	49.9%	-1.08% (active)	54.4%	55.9%	26.1%	-50.9% (active)	-68.4% (active)	38.7%	-9.87% (active)	-49.8% (active)	-13.8% (active)	22.6%	34.8%	-38% (active)	-6.61% (active)	-13.1% (active)	-78.6% (active)
Cc1cc(Oc2ccccc2)ccc1Nc1ncnc2ccc(-c3cnc(Cl)c(NS(C)(=O)=O)c3)cc12	28.5%	36.9%	0.949% (active)	28.2%	18%	-14% (active)	32.1%	11%	16.8%	12.1%	32.1%	54.3%	0.126% (active)	17.4%	-31.6% (active)	35.4%	5.34% (active)	-15.3% (active)	6.42% (active)	19.5%
COc1cccc(Nc2ncnn3ccc(CN4CC[C@@H](N)[C@H](O)C4)c23)c1	36.3%	5.97% (active)	0.241% (active)	18.7%	73.8%	26.3%	14.4%	12.1%	13.1%	34.6%	27.1%	2.52% (active)	86.4%	31.3%	-41.4% (active)	45.1%	72.9%	-2.77% (active)	76.1%	96%
COC(=O)[C@@H](OC)[C@@H]1Cc2cc3cc(OC4CC(OC5CC(O)C(O)C(C)O5)C(O)C(C)O4)c(C)c(O)c3c(O)c2C(=O)[C@H]1OC1CC(OC2CC(OC3CC(C)(O)C(O)C(C)O3)C(O)C(C)O2)C(O)C(C)O1 (stereo not given in full)	-47.3% (active)	-41.9% (active)	12.3%	6.33% (active)	4.95% (active)	-15.6% (active)	-30.3% (active)	8.71% (active)	9.07% (active)	-37.2% (active)	10.2%	4.16% (active)	-58% (active)	-8.44% (active)	-73% (active)	3.86% (active)	-10.6% (active)	-41.6% (active)	-11.2% (active)	-71.5% (active)
Cn1ccnc1C(=O)/C=C/c1ccc(CC(=O)Nc2ccc(Br)cc2)cc1	24.5%	43.2%	6.4% (active)	-32.7% (active)	-11.2% (active)	61.1%	2.89% (active)	3.64% (active)	7.96% (active)	6.56% (active)	3.61% (active)	6.58% (active)	75.5%	10.1%	21%	16.2%	19.4%	-38.5% (active)	79.1%	53.6%
S=C(NCc1ccc2c(c1)OCO2)N1CCN(c2ncnc3c2oc2ccccc23)CC1	44.1%	28.7%	35.3%	30.7%	31.8%	38.1%	22.6%	25.6%	47.5%	4.16% (active)	35.4%	19.4%	51.1%	57.1%	50.7%	42.2%	26.4%	39.7%	9.31% (active)	35.2%
O=C1C=CC2(NN=C(c3ccccc3)N2c2ccccc2)c2cccc(O)c21 (stereo not given)	9.65% (active)	51.9%	83.9%	21.5%	34.1%	117%	28.7%	14.8%	102%	80.8%	35.7%	28.6%	11.6%	75.6%	120%	49.4%	17.1%	25.4%	3.12% (active)	8.81% (active)
O=S1(=O)OC(c2ccc(O)c(Cl)c2)(c2ccc(O)c(Cl)c2)c2ccccc21	97.8%	93.9%	107%	99.5%	101%	60.6%	93.4%	99.1%	110%	103%	103%	113%	114%	109%	105%	96.9%	103%	93.3%	98.9%	105%
COCCOc1cnc2ccn([C@H](C)c3nnc4c(F)cc(-c5cnn(C)c5)cn34)c(=O)c2c1	51.1%	68.8%	59.2%	89.2%	75.6%	85.3%	87.7%	65.7%	108%	106%	91.2%	96.8%	9.06% (active)	63.9%	81.2%	85.9%	67.4%	99.1%	69.1%	91.6%
COc1cc2nc(Nc3cccc(Cl)c3)nc(N)c2cc1OC	88.2%	90.3%	89.7%	106%	66.9%	40.6%	101%	73.4%	62%	-60.1% (active)	32.3%	24%	107%	60.3%	45.4%	77.1%	108%	90.3%	90.3%	78.4%
Cn1cnc2c(F)c(Nc3ccc(Br)cc3Cl)c(C(=O)NOCCO)cc21	25.7%	55.3%	11.2%	28.6%	60.2%	-0.548% (active)	44.4%	35.8%	71.1%	-3.79% (active)	69.6%	47.2%	-16.2% (active)	24.7%	14.7%	77.2%	82.8%	69%	-21.2% (active)	6.05% (active)
O=C(Cc1ccc(-c2ccc(OCCN3CCOCC3)cc2)cn1)NCc1ccccc1	29%	48.8%	33.1%	-3.09% (active)	2.01% (active)	27.6%	-5.77% (active)	4.91% (active)	24.2%	-65.3% (active)	8.3% (active)	7.04% (active)	40.4%	26.7%	29.3%	29.6%	11.7%	-33.2% (active)	8.49% (active)	0.711% (active)
